The source made the active and inactive calls.
Tests used:
[1] = small molecules captured by biotinylated probe aFSTL3 – biochemical, small-molecule microarray, fluorescence 635/667, stem cell growth factor project, primary screen (AID 1064); conditions: higher = more signal;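 note: measures binding of the biotinylated anti-FSTL3 antibody to printed compounds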
[2] = binders from COS7 lysate, DM2A8 probe, primary screen, torsin A project, cell lysate, small-molecule microarray, fluorescence 635/667 (AID 1065); conditions: higher = more signal, COS7 lysate expressing mutant human TOR1A
[3] = small molecules captured by biotinylated probe aFGF2 – biochemical, small-molecule microarray, fluorescence 635/667, stem cell growth factor project, primary screen (AID 1067); conditions: higher = more signal;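 note: measures binding of biotinylated aFGF2 protein to printed compounds on slides; z-score merges feature fluorescence and signal-to-noise across triplicate slides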
[4] = small molecules captured by biotinylated probe aFGF10 – biochemical, small-molecule microarray, fluorescence 635/667, stem cell growth factor project, primary screen (AID 1071); conditions: higher = more signal;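 note: score merges 667 nm spot intensity and signal to noise from triplicate slides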
[5] = molecular target: Neurogenic locus notch homolog protein 2 (Homo sapiens) (UniProt Q04721); test: small molecules binding Notch2 protein – biochemical, small-molecule microarray, 635 nm fluorescence, stem cell growth factors, primary screen (AID 1073); conditions: higher = more signal
Chain of Neurogenic locus notch homolog protein 2 (Homo sapiens) (Q04721 whole entry, looked up, canonical isoform): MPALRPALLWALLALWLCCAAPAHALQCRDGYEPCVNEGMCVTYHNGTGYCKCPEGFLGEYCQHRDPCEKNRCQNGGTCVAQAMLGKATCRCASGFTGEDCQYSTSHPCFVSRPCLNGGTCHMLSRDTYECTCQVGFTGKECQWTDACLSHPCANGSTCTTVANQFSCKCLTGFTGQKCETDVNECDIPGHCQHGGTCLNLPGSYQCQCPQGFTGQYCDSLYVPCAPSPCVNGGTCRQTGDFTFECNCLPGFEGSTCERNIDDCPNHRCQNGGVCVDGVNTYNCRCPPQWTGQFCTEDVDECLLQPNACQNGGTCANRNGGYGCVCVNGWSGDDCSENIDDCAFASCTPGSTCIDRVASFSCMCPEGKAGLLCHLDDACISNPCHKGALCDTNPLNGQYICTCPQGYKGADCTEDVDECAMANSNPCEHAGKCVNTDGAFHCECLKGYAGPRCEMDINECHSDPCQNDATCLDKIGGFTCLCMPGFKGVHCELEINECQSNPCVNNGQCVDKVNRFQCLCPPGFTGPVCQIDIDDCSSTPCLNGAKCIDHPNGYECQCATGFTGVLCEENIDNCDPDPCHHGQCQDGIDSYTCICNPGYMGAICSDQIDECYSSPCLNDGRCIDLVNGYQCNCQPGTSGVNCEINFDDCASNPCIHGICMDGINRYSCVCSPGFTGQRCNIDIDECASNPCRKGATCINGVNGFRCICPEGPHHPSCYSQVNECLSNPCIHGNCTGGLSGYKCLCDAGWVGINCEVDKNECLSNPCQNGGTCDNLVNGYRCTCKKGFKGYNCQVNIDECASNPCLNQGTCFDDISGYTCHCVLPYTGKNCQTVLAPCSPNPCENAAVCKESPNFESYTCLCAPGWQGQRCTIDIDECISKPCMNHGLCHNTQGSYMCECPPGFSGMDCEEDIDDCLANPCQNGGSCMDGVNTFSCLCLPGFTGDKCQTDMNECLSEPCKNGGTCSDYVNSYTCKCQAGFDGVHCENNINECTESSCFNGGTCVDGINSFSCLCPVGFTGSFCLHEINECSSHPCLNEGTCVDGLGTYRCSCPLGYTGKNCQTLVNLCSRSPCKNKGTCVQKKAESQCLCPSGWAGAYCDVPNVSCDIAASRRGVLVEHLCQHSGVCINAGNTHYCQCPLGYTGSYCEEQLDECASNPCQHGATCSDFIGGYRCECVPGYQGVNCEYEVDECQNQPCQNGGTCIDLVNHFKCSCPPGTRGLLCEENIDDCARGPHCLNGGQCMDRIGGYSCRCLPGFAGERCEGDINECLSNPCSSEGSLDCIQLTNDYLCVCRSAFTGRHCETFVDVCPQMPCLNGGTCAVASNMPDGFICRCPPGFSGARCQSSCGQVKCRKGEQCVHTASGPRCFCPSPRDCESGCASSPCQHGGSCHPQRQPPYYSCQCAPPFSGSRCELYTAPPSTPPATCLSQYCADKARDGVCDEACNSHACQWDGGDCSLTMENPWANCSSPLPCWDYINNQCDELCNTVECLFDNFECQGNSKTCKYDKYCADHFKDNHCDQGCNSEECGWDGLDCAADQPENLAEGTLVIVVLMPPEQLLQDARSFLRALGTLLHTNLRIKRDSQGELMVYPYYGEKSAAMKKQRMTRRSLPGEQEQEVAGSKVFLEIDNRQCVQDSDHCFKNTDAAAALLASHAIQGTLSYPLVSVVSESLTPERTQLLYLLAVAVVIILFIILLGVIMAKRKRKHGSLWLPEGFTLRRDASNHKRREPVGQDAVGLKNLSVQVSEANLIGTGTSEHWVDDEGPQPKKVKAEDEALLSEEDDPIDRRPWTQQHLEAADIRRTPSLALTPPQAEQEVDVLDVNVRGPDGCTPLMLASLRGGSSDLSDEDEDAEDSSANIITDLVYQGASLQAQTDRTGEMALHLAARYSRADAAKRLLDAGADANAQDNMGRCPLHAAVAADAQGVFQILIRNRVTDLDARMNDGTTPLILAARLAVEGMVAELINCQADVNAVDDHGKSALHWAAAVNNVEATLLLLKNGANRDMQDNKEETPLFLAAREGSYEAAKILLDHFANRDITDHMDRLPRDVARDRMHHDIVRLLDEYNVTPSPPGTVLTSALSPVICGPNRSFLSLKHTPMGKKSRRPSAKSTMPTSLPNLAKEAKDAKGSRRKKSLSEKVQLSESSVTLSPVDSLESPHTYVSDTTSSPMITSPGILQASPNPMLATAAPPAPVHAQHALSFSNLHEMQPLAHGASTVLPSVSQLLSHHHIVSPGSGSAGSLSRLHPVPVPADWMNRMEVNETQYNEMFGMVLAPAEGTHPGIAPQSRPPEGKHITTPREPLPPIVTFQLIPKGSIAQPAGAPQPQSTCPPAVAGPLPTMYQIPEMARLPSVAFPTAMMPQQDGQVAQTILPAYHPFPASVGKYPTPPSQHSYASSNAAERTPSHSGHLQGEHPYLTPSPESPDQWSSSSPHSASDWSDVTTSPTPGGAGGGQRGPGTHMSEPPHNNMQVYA

[6] = molecular target: Pro-neuregulin-1, membrane-bound isoform (Homo sapiens) (UniProt Q02297); test: small molecules binding neuregulin-1 protein – biochemical, small-molecule microarray, fluorescence 635/667, psychiatric disease protein project, primary screen (AID 1075); conditions: NRG1 binding, 635 nm fluorescence, higher = more signal;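 note: score combines 667 nm spot fluorescence with signal to noise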
Chain of Pro-neuregulin-1, membrane-bound isoform (Homo sapiens) (Q02297 whole entry, looked up, the tested form may be a part, canonical isoform): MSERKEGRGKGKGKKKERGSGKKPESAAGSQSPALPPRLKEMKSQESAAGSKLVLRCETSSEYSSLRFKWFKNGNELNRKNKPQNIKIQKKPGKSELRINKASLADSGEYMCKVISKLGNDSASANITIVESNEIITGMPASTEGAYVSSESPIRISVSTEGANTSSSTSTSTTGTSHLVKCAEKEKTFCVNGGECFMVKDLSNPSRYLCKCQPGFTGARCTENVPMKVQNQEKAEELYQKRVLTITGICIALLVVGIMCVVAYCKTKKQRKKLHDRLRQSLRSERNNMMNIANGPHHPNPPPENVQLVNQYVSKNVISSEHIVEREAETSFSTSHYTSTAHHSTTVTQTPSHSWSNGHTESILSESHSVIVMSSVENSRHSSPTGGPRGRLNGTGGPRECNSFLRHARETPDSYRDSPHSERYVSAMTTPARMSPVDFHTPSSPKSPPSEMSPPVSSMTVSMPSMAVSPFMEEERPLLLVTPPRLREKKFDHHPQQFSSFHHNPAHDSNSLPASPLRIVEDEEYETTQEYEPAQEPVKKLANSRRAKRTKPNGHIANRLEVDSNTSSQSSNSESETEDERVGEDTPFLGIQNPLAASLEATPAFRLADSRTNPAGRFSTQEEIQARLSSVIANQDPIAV

[7] = test system: Neuregulin-1 EGF-like domain; test: small molecules binding NRG1 EGF domain – biochemical, small-molecule microarray, 635 nm fluorescence, primary screen (AID 1081); conditions: higher = more signal;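 note: binding of the protein to compounds printed on small-molecule microarray slides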
[8] = FRG1 expression reporter modulators in myotubes – cell-based, C2C12 myotubes, firefly/Renilla luciferase, luminescence, FRG1 inhibition for FSHD, primary screen (AID 1084); conditions: FRG1 promoter luciferase, higher = more signal, called active from +8 up or from −8 down
[9] = small molecules captured by biotinylated probe aFST – biochemical, small-molecule microarray, fluorescence 635/667, stem cell growth factor project, primary screen (AID 1086); conditions: higher = more signal;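 note: score merges 667 nm fluorescence with signal-to-noise of each printed compound spot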
[10] = binders of probe aHhip on microarray, primary screen, stem cell growth factor project, biochemical, small-molecule microarray, fluorescence 635/667 (AID 1087); conditions: higher = more signal;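 note: score merges spot fluorescence at 667nm with spot signal to noise ratio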

| SMILES | composite z-score [1] | composite z-score [2] | composite z-score [3] | composite z-score [4] | composite z-score [5] | composite z-score [6] | composite z-score [7] | z-score [8] | composite z-score [9] | composite z-score [10] |
| --- | --- | --- | --- | --- | --- | --- | --- | --- | --- | --- |
| Cc1ccc(S[C@]2(C(=O)NC(C)C)CC(=O)N(Cc3ccccc3)[C@@H]2c2ccc(CO)cc2)cc1 | 0.466 | -0.488 | -0.0909 | -1 | -1.25 | 1.56 | 0.57 | -2.62 (inactive) | -0.604 | 0.0373 |
| COC(=O)C(CC#Cc1ccc2c(c1)[C@]1(C(=O)N2)[C@H](C(=O)NC[C@H](O)c2ccccc2)[C@H]2C(=O)O[C@H](c3ccccc3)[C@H](c3ccccc3)N2[C@@H]1c1ccc(O)cc1)C(=O)OC | -0.297 | 0.328 | -0.121 | -0.199 | 0.259 | 0.529 | 0.773 | 0.589 (inactive) | 0.056 | -0.131 |
| C[C@@]1([C@@H](NS(=O)(=O)c2cccc3cccnc23)c2ccc(-c3ccccc3)cc2)C[C@H]1C1CCCCC1 | 0.299 | 0.0816 | 0.163 | -0.0733 | 0.983 | 0.609 | 0.809 | -0.365 (inactive) | -0.244 | 0.0446 |
| O=C1O[C@H](c2ccccc2)[C@H](c2ccccc2)N2[C@H]1[C@@H](C(=O)N1CCCCCCC1)[C@]1(C(=O)Nc3ccc(C#CCCO)cc31)[C@H]2c1ccc(O)cc1 | 3.79 | 2.62 | 0.978 | 1.4 | 1.79 | 2.79 | 1.42 | -1.1 (inactive) | 3.34 | 1.7 |
| CC1C2C(CCCO)=CC(C3C(=O)N(C)C(=O)C23)N1Cc1cccc(OC(F)(F)F)c1 (stereo not given) | -0.0014 | 0.289 | 0.0653 | 0.647 | 0.929 | 2.04 | 1.37 | 0.0511 (inactive) | 0.155 | 0.289 |
| Cc1ccc(S[C@]2(C(=O)NCc3ccccc3)CC(=O)N(Cc3ccccc3Cl)[C@@H]2c2ccc(CO)cc2)cc1 | 1.05 | -0.363 | -0.0639 | 0.0799 | -0.331 | 1.26 | 0.79 | -3.18 (inactive) | -0.603 | -0.353 |
| Cc1ccc(S[C@]2(C(=O)NCCN3CCOCC3)CC(=O)N(C(C)C)[C@@H]2c2ccc(CO)cc2I)cc1 | 1.15 | -0.158 | -0.0805 | -0.11 | -0.521 | 1.69 | 1.35 | -0.977 (inactive) | 0.153 | -0.166 |
| CC(C)C[C@@H]1NC(=O)[C@@H]2C[C@H](C(=O)NCCCCCNC(=O)CS)[C@H](c3ccc(O)cc3)N2C1=O | 0.0099 | 1.8 | -0.0986 | -0.435 | 0.0232 | 1.75 | 1.17 | 2.98 (inactive) | -0.265 | -0.0994 |
| C=C(COC)C(=O)CC[C@@H](OC(=O)c1ccccc1-c1ccccc1C(=O)O)c1ccccc1OCCO | -0.167 | 2.13 | -0.0543 | 1.27 | 0.468 | -0.189 | 1.12 | 0.896 (inactive) | -0.168 | -0.236 |
| COC(=O)c1c2oc(c1C(=O)OC)C(=O)N[C@H](Cc1ccccc1)Cn1cc(nn1)C1(CCCCC1)NC(=O)N[C@H](CO)CC2 | -0.194 | 0.112 | -0.0561 | 0.399 | -0.0222 | 0.657 | 0.647 | -1.12 (inactive) | -0.259 | -0.0102 |
| CCCCCCCCCCC(O)C1C=CC2C(=O)N(C)C(=O)C2N1Nc1ccccc1 (stereo not given) | 0.889 | 0.149 | -0.229 | -1.07 | -0.932 | 0.0962 | -0.101 | 0.767 (inactive) | -0.191 | -0.469 |
| [N-]=[N+]=NCc1ccccc1C[C@]1(C(=O)N2CCCCC2)COC(c2ccc(OCCCO)cc2)=N1 | 0.438 | 0.184 | -0.0151 | 1.01 | 0.207 | 1.13 | 0.996 | -4.13 (inactive) | 1.68 | 2.35 |
| CC(C)c1ccc(NN2C(C(O)C(C)c3ccccc3)C=CC3C(=O)N(c4ccccc4)C(=O)C32)cc1 (stereo not given) | 1.31 | 1.04 | 0.51 | 1.08 | 1.71 | 2.09 | 1.12 | -0.632 (inactive) | 1.97 | -0.12 |
| CC(C)(C)OC(=O)N1[C@@H](C=C(Br)Br)COC1(C)C | -0.195 | -0.0287 | 0.0014 | 0.348 | 0.519 | -0.0961 | 0.286 | -1.42 (inactive) | 0.125 | 0.0302 |
| COC(=O)c1ccc(OC)c(/C=C\CC(OC(=O)c2ccncc2)c2ccccc2)c1 (stereo not given) | -0.273 | 0.285 | -0.107 | 0.257 | 0.481 | -0.106 | -0.0115 | -1.97 (inactive) | 0.0754 | 0.0514 |
| COCCOC(=O)N1C(=O)[C@@]2(c3ccccc31)[C@H](C(=O)Nc1nc3ccccc3s1)[C@H]1C(=O)O[C@H](c3ccccc3)[C@H](c3ccccc3)N1[C@@H]2c1ccccc1OCCO | 0.451 | 0.0049 | -0.0036 | 0.798 | 1.15 | 1.05 | 1.2 | 2.13 (inactive) | 0.318 | 0.157 |
| Cc1ccc(S[C@]2(C(=O)NC3CC3)CC(=O)N(C3Cc4ccccc4C3)[C@@H]2c2ccc(CO)cc2I)cc1 | 0.851 | -0.1 | -0.133 | -0.0222 | -0.603 | 0.996 | 0.381 | -2.24 (inactive) | -0.228 | -0.286 |

| SMILES | composite z-score [1] | composite z-score [2] | composite z-score [3] | composite z-score [4] | composite z-score [5] | composite z-score [6] | composite z-score [7] | z-score [8] | composite z-score [9] | composite z-score [10] |
| --- | --- | --- | --- | --- | --- | --- | --- | --- | --- | --- |
| CC1(C)OB(/C=C\CC(OC(=O)c2ccncc2)c2ccccc2)OC1(C)C (stereo not given) | 2.93 | 0.214 | 0.0262 | -1.4 | -1.48 | 0.852 | 0.181 | 1.99 (inactive) | -0.0939 | -0.0296 |
| C=C(COC)C(=O)CC[C@H](OC(C)=O)c1ccccc1OCCO | -0.0661 | 0.697 | -0.167 | 0.484 | -0.987 | -0.493 | 0.355 | -0.0831 (inactive) | -0.215 | -0.0994 |
| CCCC[C@@H](O)C1=C(C)Cn2c(=O)n(-c3ccccc3)c(=O)n2[C@H]1CO | -0.571 | -0.0827 | -0.092 | 0.361 | -0.362 | -0.773 | -0.151 | -0.755 (inactive) | -0.378 | 0.0053 |
| CC1C2C(CCCO)=CC(C3C(=O)N(C(N)=O)C(=O)C23)N1Cc1cccc(OC(F)(F)F)c1 (stereo not given) | -0.261 | 0.913 | -0.0558 | 0.767 | 0.53 | 1.18 | 1.28 | 1.88 (inactive) | 0.269 | 0.0659 |
| CC[C@@H]1C=C(C(=O)O)[C@H](c2cccc(Cl)c2)N1S(=O)(=O)c1ccc(C)cc1 | 0.0801 | 0.969 | 0.0263 | 0.516 | 1.36 | 1.27 | 0.855 | -1.53 (inactive) | 0.177 | 0.0424 |
| CC(C)C(=C=CC[C@H](O)c1cccc(OCCO)c1)C[C@H](O)c1ccccn1 | -0.242 | -0.243 | -0.166 | 0.016 | -0.0938 | -0.272 | 1.05 | -0.29 (inactive) | -0.0565 | -0.0645 |
| COC(=O)[C@@]1(Cc2ccc(F)cc2)[C@H]2c3cc(C(=O)N4CCCC4)n(C[C@H](O)CO)c3C[C@H]2CN1C(=O)c1ccccc1 | 0.468 | 0.501 | 0.474 | 0.697 | 1.17 | 2.15 | 1.16 | 3.49 (inactive) | 1.42 | 1.35 |
| C=CC[C@H](O)c1ccc(O)c2ccccc12 | -0.112 | 0.821 | -0.0558 | 0.513 | 0.61 | 0.826 | 1.3 | -0.0666 (inactive) | 0.193 | 0.0749 |
| C=C(C(=O)CC[C@@H](OC(=O)c1cccnc1)c1cccc(OCCO)c1)C(C)C | -0.512 | -0.0785 | -0.167 | 0.684 | -0.0786 | -0.145 | -0.284 | 1.2 (inactive) | 0.267 | -0.236 |
| COC(=O)[C@@]1(Cc2ccc(F)cc2)[C@H]2c3cc(C(=O)N(C)C)n(CCF)c3C[C@H]2CN1C(=O)c1ccccc1 | 0.267 | 0.0612 | 0.131 | 0.623 | 1.22 | 1.83 | 1.06 | -1.3 (inactive) | 0.329 | 0.0274 |
| COC(=O)[C@@]1(Cc2ccc(OC)cc2)[C@@H]2[C@@H](CC(=O)[C@H]2CC(=O)C(=O)N(C)C)CN1C(=O)c1ccccc1 | 2.09 | 0.496 | 0.81 | 1.2 | 1.78 | 1.69 | 1.06 | -0.224 (inactive) | 2.67 | 0.357 |
| CCOC(=O)C1=CC[C@@H](c2ccccc2)N(S(=O)(=O)c2ccc(C)cc2)[C@@H]1C#N | -0.182 | -0.0258 | 0.0056 | 0.388 | 1.25 | 1.11 | 1.05 | -0.823 (inactive) | 0.158 | 0.0505 |
| C=CC[C@]12N=C(c3ccc(OCCCO)cc3)O[C@H]1c1ccccc1N(CCC)C2=O | 1.08 | 1.02 | 0.239 | 0.367 | 0.481 | 1.56 | 1.35 | 0.43 (inactive) | 2 | -0.0961 |
| CN1C(=O)C2C=CC(C(O)c3cccs3)N(N(c3ccccc3)c3ccccc3)C2C1=O (stereo not given) | -0.128 | -0.493 | 0.0472 | 0.272 | 1.1 | 1.19 | 1.21 | -0.179 (inactive) | 0.379 | -0.0645 |
| CO[C@H]1O[C@H](CO)[C@@H](OC(=O)Nc2cccc(F)c2)[C@H](OC(=O)Nc2ccc3c(c2)OCO3)[C@@H]1OC(=O)Nc1ccc2c(c1)OCO2 | -0.0407 | 0.786 | 0.112 | 0.959 | 1.46 | 1.25 | 1.27 | 4 (inactive) | 0.986 | 0.21 |
| CCCCC(=C=CC[C@@H](O)c1ccccc1OCCO)C[C@@H](O)c1ccccn1 | 0.0106 | 0.362 | -0.102 | 0.23 | 0.418 | 0.69 | 0.327 | -1.14 (inactive) | -0.0288 | -0.0645 |
| CCOC(=O)C1=CCC(c2ccncc2)N(S(=O)(=O)c2ccc(C)cc2)C1 (stereo not given) | -0.149 | -0.128 | -0.0459 | 1.03 | 1.32 | 2.03 | 1.21 | -1.41 (inactive) | 0.981 | -0.0735 |

Reference: PubChem BioAssay
